Most compounds without a hit are left out; they make up all but 5.7% or so of the library.
PI4K2A block – PI4K2A (human) kinase inhibition | Q9BTU6 | purified PI4K2A, ADP-Glo luminescence, 1 h; active compounds read low | activity change, negative = inhibition, % at 76.9 µM | 420,000 tested, 0.13% active; in the data active means activity change below about -50%; inconclusive means mostly about -30% to -49%
Target sequence (Q9BTU6 whole entry, looked up): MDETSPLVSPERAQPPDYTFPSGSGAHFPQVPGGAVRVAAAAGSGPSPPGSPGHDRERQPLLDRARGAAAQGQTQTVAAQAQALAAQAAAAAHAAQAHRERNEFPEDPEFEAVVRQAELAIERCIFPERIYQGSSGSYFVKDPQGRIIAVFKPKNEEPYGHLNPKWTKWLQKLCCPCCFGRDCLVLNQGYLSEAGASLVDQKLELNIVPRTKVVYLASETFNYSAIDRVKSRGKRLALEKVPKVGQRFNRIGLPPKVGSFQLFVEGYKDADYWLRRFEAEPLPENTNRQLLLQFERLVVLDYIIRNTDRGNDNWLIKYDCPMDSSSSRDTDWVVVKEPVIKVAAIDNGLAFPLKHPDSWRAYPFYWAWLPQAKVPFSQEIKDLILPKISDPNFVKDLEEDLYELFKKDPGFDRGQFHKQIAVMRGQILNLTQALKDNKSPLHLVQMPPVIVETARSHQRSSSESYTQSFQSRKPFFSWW
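ADP-Glo luminescence measured ADP generated by PI4K2A enzyme (4 ug/mL before mixing) with 1.2 mM PI substrate (pre-mix) and 300 microM ATP (pre-mix). Tris pH7.5 buffer with MgCl2, Triton X-100; 1 h reaction at ambient temperature.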
KB-3-1 tox – kills parental KB-3-1 adenocarcinoma cells; KB-3-1 viability, CellTiter-Glo ATP luminescence, 72 h; Potency, µM (highest dose often 46.1 µM), hits mostly cytotoxic; 400,000 tested, 1.4% active; AID 1347075; further: nearly all actives have a fitted effect of over 60% in size
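KB-3-1 cells, DMEM (no phenol red) + 10% FBS; compound by pin transfer, 72 h, 37 °C. Readout: CellTiter-Glo luminescence after 10 min. Data normalized, curve-fitted.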
KB-V1 MDR tox – kills drug-selected multidrug resistant KB-V1 cells; 400,000 tested, 3.4% active; Potency, µM (highest dose often 46.1 µM), most hits filed as cytotoxic; AID 1347076; KB-V1 MDR cells viability, CellTiter-Glo, 72 h; further: nearly all actives have a fitted effect of over 60% in size
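Luminescent ATP read-out (CellTiter-Glo, 10 min) measures survival of drug-selected KB-V1 MDR cells after 72 h, 37 degrees C compound exposure. Medium: phenol-red-free DMEM, 10% FBS. Values from fitted concentration-response curves.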
Nrf2 block – blocks Nrf2 signaling | A549 ARE-Fluc reporter, luciferase luminescence, 18-24 h | Potency, µM (titrated, usually from 46 µM), actives largely listed as inhibitors | 360,000 tested, 2.1% active | AID 504444; further: nearly all actives have a fitted effect of over 60% in size
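Cells were seeded and rested 2 h, then exposed to compounds for 18-24 h. CellTiter-Fluor was read first as a viability measure. BugLite was added 15 min before the final luminescent read of ARE-luciferase activity in A549 cells.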
Giardia kill – Giardia lamblia killing | 340,000 tested, 0.15% active | AID 540267 | activity change, % at 7.66 µM, hits read low | Giardia lamblia trophozoite viability; in the data active means activity change below about -80%; inconclusive means between about -30% and that limit;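 further: parasites exposed to compound for two days anaerobically before the ATP read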
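Killing of trophozoites was scored by loss of ATP luminescence after a 48 hrs anaerobic exposure to compounds at 37 deg C, using 100 cells per well.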
A549 tox – A549 cytotoxicity, counter-screen for Nrf2 inhibitors; 390,000 tested, 0.16% active; A549 ARE-Fluc cells, CellTiter-Fluor viability, 18-24 h; AID 504648; Potency, µM (doses to about 46 µM), most hits filed as inhibitors
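Cytotoxicity counterscreen: CellTiter-Fluor fluorescence was measured in A549 ARE_Fluc cells after 18-24 h of compound exposure in a concentration series. The subsequent BugLite luminescent read reports ARE-luciferase activity.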
Hits are given with their value; 0 = inactive; ? = inconclusive; - = no result shown; [ ] = dose if it differs, or a comment. Unless noted, the call rests on the fitted dose curve; in most records, active means well fitted curve in the direction sought with a large enough effect; inconclusive means small, poorly fitted or top-dose-only effect, or another doubt; inactive means no such curve, though single readings can be large; an effect the other way counts as inactive or inconclusive.

SMILES	PI4K2A block	KB-3-1 tox	KB-V1 MDR tox	Nrf2 block	Giardia kill	A549 tox
O=C(N/N=C/c1ccc([N+](=O)[O-])o1)c1cc(-c2ccc(-c3ccccc3)cc2)nc2ccccc12	0	?	0	?	-98	0
CCC(/C=C1\Sc2ccc(OC)cc2N1CC)=C\c1sc2ccc(OC)cc2[n+]1CCCS(=O)(=O)[O-]	0	?	0	10.3µM	0	?
CC1CCCCN1C(=O)CSc1ccc(-c2ccc(F)cc2)nn1 (centres undefined)	0	0	12µM	-	0	0
S=C(Nc1ccccc1Cl)OCCN1CCCC12CCC(c1ccccc1)CC2 (centres undefined)	0	-	-	-	-	-
Cc1ncc([N+](=O)[O-])n1C	0	-	-	-	-	-
O=C(Nc1nc(-c2ccc(Cl)cc2Cl)cs1)c1ccc(OCC2CCCO2)cc1 (centres undefined)	0	0	9.2µM	0	0	0
CSc1nc2ccccc2cc1/C=C(\C#N)c1ccccc1	0	?	?	-	0	0
CCCCNC(=O)CCn1c(=O)c2ccccc2n(Cc2ccc(Cl)cc2)c1=O	0	0	15µM	0	0	0
CC(C)NC(=O)N1CC(c2ccccc2)C(c2ccc(Cl)cc2)=N1 (centres undefined)	0	0	?	?	0	0
COc1ccc(S(=O)(=O)N(CC(=O)Nc2ccccc2C(=O)N2CCOCC2)c2ccc(F)cc2)cc1	0	0	16µM	0	0	0
CCc1ccc(-c2cc(C(=O)N3N=C(C(F)F)CC3(O)C(F)F)c3ccccc3n2)cc1 (centres undefined)	0	?	18.4µM	20.6µM	0	23.1µM
COc1ccc(CCC(=O)Nc2ccc(C)c([N+](=O)[O-])c2)cc1	0	0	21µM	0	0	0
O=C(N1CCOCC1)N1CC[C@H]2[C@H](CCCN2Cc2ccccc2)C1	0	-	-	-	-	-
CC(=O)N/C(=C\c1ccccc1)C(=O)OCc1cccc(S(=O)(=O)N(C)C)c1	0	0	0	23.1µM	0	0
c1ccc(Cn2nnnc2C(c2cccs2)N2CCCCCC2)cc1 (centres undefined)	0	0	16µM	?	0	0
CCC1([N+](=O)[O-])COC(C=Cc2ccccc2)OC1 (centres undefined)	0	0	0	?	0	0
COc1ccc(CNC(=O)c2ccc3c(c2)N(Cc2c(F)cccc2Cl)C(=O)CS3)cc1	0	0	0	0[9.27 µM]	-	0
Cc1c(O)ccc(C(=O)CN2CCN(Cc3ccc4c(c3)OCO4)CC2)c1O	0	0	23µM	0	0	0
COc1ccc(N2CCN(C(=O)CCNS(=O)(=O)c3cccs3)CC2)cc1	0	0	0	0	0	0
COc1ccccc1OCCn1cc(/C=C(\C#N)C(=O)NCc2ccco2)c2ccccc21	0	0	3.66µM	0	0	0
COc1ccccc1CNC(=O)C(CC(C)C)N1Cc2ccccc2C1=O (centres undefined)	0	0	0	0	-	0
CCCN(CC(=O)Nc1ccccc1C)C(=O)CCl	0	16µM	?	?	0	?
COc1ccc(C(=O)ON=C(C)c2nccs2)cc1	-66	0	0	-	-	-
Cn1c(=O)c2cc(NC(=O)Cc3ccccc3F)ccc2n1-c1ccc(C(C)(C)C)cc1	0	?	0	-	-	-
Cn1nc(CC(=O)NCc2ccc(C(F)(F)F)cc2)c2ccccc2c1=O	0	0	?	?	0	0
SMILES	PI4K2A block	KB-3-1 tox	KB-V1 MDR tox	Nrf2 block	Giardia kill	A549 tox
CC(=O)N1CCc2c(sc3c2c(=O)n(Cc2ccccc2)c(=O)n3Cc2ccccc2Cl)C1	0	0	0	18µM	-	?
O=C(Nc1ccc(Cl)cc1)c1ccc(OCC2CCCO2)cc1 (centres undefined)	0	?	13µM	?	0	0
Cc1nn(-c2ccccc2)cc1/C=N/O	0	0	0	0	0	-
Cc1nn(CCC(=O)NNC(=O)NCc2ccccc2)c(C)c1[N+](=O)[O-]	0	-	-	-	-	-
CCc1ccc2[nH]c(=O)c(CN(Cc3nnnn3C3CCCC3)C3CCCCC3)cc2c1	0	0	0	?	0	0
N#CN=c1snc(-c2ccccc2)n1-c1ccc(Cl)cc1	-	0	0	0	0	0
O=C(Nc1ccc(N2CCCCC2)c(Cl)c1)c1ncn[nH]1	0	0	0	8.2µM	0	0
CCc1ccc(NC(=O)c2ccc3[nH]c(C)c(C)c3c2)cc1	0	0	0	?	-	0

Assay outcomes deposited in PubChem by National Center for Advancing Translational Sciences (NCATS).
